Screen size: about 330,000 compounds; about 2,600 (0.79%) were called active. Only a selection was taken, and actives are over-represented in it overall. A number with no mark means an inactive call.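 The calls were made as follows: active = mean ATP rescue above about 67%, or every replicate alone reaching that limit (limit read from the data, passing the limit was not always enough); inconclusive = no clear call, values can overlap the other calls; inactive = mean under the limit and some replicate under it.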
assay: suppressors of statin myotoxicity in C2C12 myotubes, primary screen, cell-based, single point, plate reader (AID 602340); details: C2C12 myotubes + simvastatin, ATP luminescence, 48 h; at 7.49 µM; active compounds read high; scaled: DMSO 0, geranylgeraniol control 100;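 also: myotubes were challenged with 10 µM simvastatin during compound exposure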

Row | SMILES | rescue of ATP level
1 | O=C(CN1CCOCC1)N[C@@H]1CC[C@H](CCNS(=O)(=O)c2ccccc2F)O[C@H]1CO | 14.2%
2 | O=c1c2ccccc2ncn1CCCCOc1ccccc1F | -4.17%
3 | Cc1cccc2c(=O)n3c(nc12)CCCCC3 | 66.7% (active)
4 | Cc1cc2nc(C)n(CCCNC(=O)Nc3ccccc3)c2cc1C | 93.8% (active)
5 | O=C(N/N=C/c1cccc(Br)c1)c1ccc(N2CCCC2=O)cc1 | -20%
6 | CCCS(=O)(=O)N1CCCC(C(=O)N2CCN(c3ccccc3)CC2)C1 (configuration not stated) | 103% (active)
7 | Cc1ccccc1S(=O)(=O)Nc1ccc2c(c1)C(=O)N(C)[C@H]1CC[C@@H](CC(=O)O)O[C@H]1CO2 | 10.2%
8 | COc1ccccc1CNC(=O)C[C@@H]1CC[C@H](NC(=O)CN(C)C)[C@@H](CO)O1 | 2.77%
9 | C[C@H]1CN([C@@H](C)CO)C(=O)Cc2cc(NC(=O)CCCN(C)C)ccc2O[C@@H]1CN(C)Cc1ccc(-c2ccccc2)cc1 | 17.6%
10 | O=C(O)c1ccccc1NC(=S)NC(NC(=O)c1ccccc1[N+](=O)[O-])C(Cl)(Cl)Cl (configuration not stated) | 108% (active)
11 | Cc1[nH]c2ccc(S(N)(=O)=O)cc2c1C | 6.68%
12 | O=C(N[C@H]1CC[C@@H](CCn2cc(Cc3ccccc3)nn2)O[C@H]1CO)c1cnccn1 | -1.98%
13 | O=C(N[C@@H]1CC[C@H](CCn2cc(-c3ccccn3)nn2)O[C@@H]1CO)c1ccccc1 | 0.826%
14 | CCC(=O)Nc1ccc(C(=O)Nc2cc(C)on2)cc1 | 84.9% (active)
15 | Cc1ccc(C(=O)NNC(=O)CSc2nnc3ccccn23)cc1 | 0.262%
16 | NC(=O)c1ncc(C(F)(F)F)cc1Oc1ccc(F)cc1 | 162% (active)
17 | C[C@H]1CN([C@@H](C)CO)C(=O)Cc2cc(NS(=O)(=O)c3ccc(F)cc3)ccc2O[C@H]1CN(C)Cc1ccc(C(F)(F)F)cc1 | 15.6%
18 | Cn1c(=O)c2c(nc(CN3CCOCC3)n2Cc2ccccc2)n(C)c1=O | 2.6%
19 | O=C(Cc1ccc(-n2c(=O)c3sccc3n(Cc3ccc(F)cc3)c2=O)cc1)NCc1ccco1 | -0.81%
20 | CC1(C)Cc2cccc(OCC(=O)Nc3nccs3)c2O1 | 0.639%
21 | CCOc1ccc(Nc2nc(Cc3nnc(SCC(=O)NC4CCCC4)n3C)cs2)cc1 | 33.9%
22 | Cc1ccc(-c2csc(NC3OC(=O)c4ccccc43)n2)cc1 (configuration not stated) | -7.28%
23 | O=C(CSc1ncn[nH]1)N/N=C/c1ccc(F)cc1 | 2.49%
24 | Cc1[nH]c(=O)c(C(=O)/C=C/c2ccccc2)c2c1CCCC2 | 165% (active)
25 | COc1cccc(C(=O)Nc2ccc3c(c2)C(=O)N(C)[C@@H]2CC[C@@H](CC(=O)NCCCN4CCOCC4)O[C@@H]2CO3)c1 | 8.62%
26 | COc1ccccc1N1CCN(C(=O)CSc2nnc(-c3ccoc3C)o2)CC1 | 2.45%

Row | SMILES | rescue of ATP level
27 | COc1ccc2[nH]c(=O)c(CNc3ccc(C)c(C)c3)cc2c1 | 100% (active)
28 | CCOC(=O)C1CCN(C(=O)COc2cccc3ccccc23)CC1 | -0.757%
29 | CC(C)(C)OC(=O)N[C@H](C(=O)OC(C)(C)C)c1ccc(Br)cc1 | -4.69%
30 | C[C@@H]1CN([C@H](C)CO)C(=O)c2cc(NC(=O)Cc3cn(C)c4ccccc34)ccc2O[C@@H]1CN(C)S(=O)(=O)c1cccs1 | 34.2%
31 | CCCNC(=O)N(C)C[C@H]1Oc2cc(C#CC(C)(C)O)ccc2S(=O)(=O)N([C@H](C)CO)C[C@@H]1C | 1.69%
32 | CC1(C)Cc2c(C#N)c(SCc3nc4ccccc4[nH]3)nc(N3CCOCC3)c2CO1 | -43.7%
33 | O=C(C[C@@H]1C[C@@H]2c3cc(NC(=O)Nc4ccccc4F)ccc3O[C@@H]2[C@@H](CO)O1)NCCc1ccccc1 | -4.6%
34 | CCCNC(=O)N1[C@@H]2CN(C)c3ccccc3[C@@H]2[C@@H]1CO | 9.21%
35 | O=C(C[C@@H]1CC[C@@H]2[C@H](COC[C@H](O)CN2Cc2cccc(-c3ccncc3)c2)O1)N1CCOCC1 | 7.32%
36 | C[C@@H]1CCCCO[C@@H](CN(C)S(C)(=O)=O)[C@@H](C)CN([C@@H](C)CO)C(=O)c2cc(NS(=O)(=O)c3ccc(Cl)cc3)ccc2O1 | 7.9%
37 | CCC(=O)Nc1ccc2nn(-c3ccc(F)cc3)nc2c1 | -5.86%
38 | CC1CCN(c2nc3c(c(=O)[nH]c(=O)n3C)n2CCCc2ccccc2)CC1 | 144% (active)
39 | COC(=O)Nc1ccc(S(=O)(=O)Nc2cc(OC)nc(OC)n2)cc1 | -0.957%
40 | CC=Cc1ccc2n(c1=O)C[C@@H]1[C@@H](CO)[C@H](C(=O)NCC)[C@H]2N1CCC(F)(F)F (mixture of isomers) | 12.8%
41 | O=C(NCc1nnnn1-c1ccc(Cl)cc1)c1ccc2c(c1)OCO2 | -0.994%
42 | CCCC(=O)Nc1ccc2c(c1)C(=O)N(C)C[C@@H](OC)[C@@H](C)CN(Cc1cncnc1)[C@@H](C)CO2 | -0.178%
43 | CCC(CC)c1nnc(NS(=O)(=O)Cc2ccccc2)s1 | 117% (active)
44 | CCOC(=O)C1CCN(C(=O)Cn2cc(C#N)c3ccccc32)CC1 | 99.6% (active)
45 | CCN(CC(=O)NC(=O)NCc1ccccc1)Cc1nc2ccccc2c(=O)[nH]1 | -7.59%
46 | O=C(NCC[C@H]1CC[C@@H](NC(=O)C2CCCCC2)[C@@H](CO)O1)c1ccc(F)cc1 | 10.2%
47 | COc1ccc(S(=O)(=O)Nc2ccc3cn[nH]c3c2)cc1[N+](=O)[O-] | 1.46%
48 | CC(C)NC(=O)NC(=O)COC(=O)c1ccc(NC(=O)CC#N)cc1 | 113% (active)
49 | CC(=O)NC[C@H]1[C@H](c2ccccc2)[C@@H](CO)N1C(=O)Cc1cccnc1 | 7.36%
50 | O=C(C[C@@H]1C=C[C@H](NC(=O)Nc2ccc3c(c2)OCO3)[C@H](CO)O1)NCc1ccccc1 | 2.11%
51 | O=C(CSc1nnc(-c2ccccc2O)o1)NC1CCCCC1 | -6.5%
52 | COc1ccc(NC(=O)CCCC(=O)c2ccccc2)cc1 | 4.33%

Row | SMILES | rescue of ATP level
53 | O=C(O)CC(c1ccccc1)n1cnnn1 (configuration not stated) | 86% (active)
54 | CCOC(=O)c1cc2ccccc2n1CC(=O)c1ccccc1 | 14.7%
55 | CO[C@@H]1CN(C)C(=O)c2ccc(NS(=O)(=O)c3cccc(Cl)c3)cc2OC[C@H](C)NC[C@H]1C | 0.734%
56 | Cc1nn(C)c(Oc2ccccc2)c1[N+](=O)[O-] | 72.4% (active)
57 | N#Cc1ccc(Oc2ccc(C(F)(F)F)cc2NC(=O)c2ccc(F)cc2)cc1 | -5.87%
58 | CCCNC(=O)N[C@@H]1CC[C@@H](CCn2cc(C3CC3)nn2)O[C@@H]1CO | 4.61%
59 | CN1C(=O)c2cc(NC(=O)c3ccc(Cl)cc3)ccc2OC[C@H]2O[C@H](CC(=O)O)CC[C@H]21 | -6.44%
60 | CC(C)CC#Cc1cnc2c(c1)C(=O)N([C@@H](C)CO)C[C@H](C)[C@@H](CN(C)S(=O)(=O)c1cn(C)cn1)O2 | -12.3%
61 | C[C@@H]1CCCCO[C@H](CN(C)S(C)(=O)=O)[C@@H](C)CN([C@H](C)CO)C(=O)c2cc(NS(=O)(=O)c3ccc(Cl)cc3)ccc2O1 | -21.9%
62 | O=C(c1cccnc1)N1CC[C@@H]2[C@@H](CO)Nc3ccc(-c4ccccc4)cc3[C@@H]21 | 2.73%
63 | O=C(CCl)NNc1nc(-c2ccccc2)c2cc(Cl)ccc2n1 | 16.4%
64 | CN(CC(=O)NC1CCCCC1)S(=O)(=O)c1cccc2cccnc12 | -5.41%
65 | COC(=O)C[C@H]1CC[C@H](NC(=O)Nc2ccc(C(F)(F)F)cc2)[C@H](CO)O1 | -6.07%
66 | Cc1noc(C)c1NC(=O)N[C@@H]1CC[C@H](CCNC(=O)C2CCC2)O[C@@H]1CO | 3.99%
67 | CO[C@H]1CN(C)C(=O)c2ccc(NS(C)(=O)=O)cc2OC[C@@H](C)N(Cc2ccccc2)C[C@@H]1C | 7.75%
68 | C[C@@H]1CN([C@@H](C)CO)C(=O)c2cc(C#CC(C)(C)O)cnc2O[C@@H]1CN(C)C(=O)C1CCOCC1 | 16.9%
69 | O=C(C[C@H]1C=C[C@H](NC(=O)CN2CCOCC2)[C@@H](CO)O1)NCc1cccc(F)c1 | -2.71%
70 | C[C@@H]1CN([C@@H](C)CO)C(=O)c2cc(C3=CCCCC3)cnc2O[C@H]1CN(C)CC1CCOCC1 | -11.9%
71 | Cc1noc(C)c1NC(=O)N(C)C[C@@H]1Oc2ccc(NS(=O)(=O)c3ccc(F)cc3)cc2CC(=O)N([C@@H](C)CO)C[C@H]1C | -7.19%
72 | CC(=O)C1=C(O)C(=O)N(c2ccc(Br)cc2)C1c1ccc([N+](=O)[O-])cc1 (configuration not stated) | 4.28%
73 | CCc1nc2ccccc2n(CCOCCOCCn2c(=O)c(CC)nc3ccccc32)c1=O | 114% (active)
74 | CC=Cc1ccc2n(c1=O)C[C@@H]1[C@@H](CO)[C@H](C(=O)N3CCc4ccccc4C3)N(C(=O)C3CCC3)[C@H]21 (mixture of isomers) | 17.5%
75 | O=C(N[C@H]1C=C[C@@H](CC(=O)N2CCCCC2)O[C@@H]1CO)c1ccc2c(c1)OCO2 | -0.462%
76 | O=C(Nc1ccccc1)N1C[C@@H]2[C@H](c3ccccc31)[C@H](CO)N2C(=O)c1ccccn1 | -4.63%
77 | C[C@@H]1CN([C@H](C)CO)C(=O)Cc2cc(NC(=O)Cn3cnnn3)ccc2O[C@H]1CN(C)Cc1ccc(Cl)c(Cl)c1 | 18.5%

Reference: PubChem BioAssay AID602340 (Broad Institute, 2012)
